ALDH1A1 block: inhibitors of human aldehyde dehydrogenase 1A1; AID 1030; P00352; Potency, µM (titrated, usually from 75.3 µM), for inactives: at the highest dose activity, negative = inhibition, hits mostly inhibitors; 7.3% of 220,000 active; Purified ALDH1A1, NADH fluorescence, propionaldehyde substrate;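 further: potency means the concentration at half of the fitted maximal effect; plate controls were no enzyme wells and a reference inhibitor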
HPGD block: inhibitors of human 15-hydroxyprostaglandin dehydrogenase (HPGD) | P15428 | 4.3% of 150,000 active | Potency, µM, without a hit: at the highest dose activity change, negative = inhibition, usual class: inhibitors | purified HPGD, NADH fluorescence kinetic, PGE2 substrate; further: potency means the concentration at half of the fitted maximal effect; on the % scale 0 is the no-effect control and ±100 the full control effect
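20 nM HPGD preincubated 15 min at room temperature with compound in 50 mM Tris-HCl pH 8, 0.01% Tween 20. Started with 1 mM NAD+ and 30 uM prostaglandin E2; NADH fluorescence (360/450 nm) read 5 times over 30-s intervals, last minus first.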
KDM4E inh: inhibitors of human JMJD2E histone demethylase; B2RXH2; JMJD2E catalytic domain, FDH-coupled NADH fluorescence (FDH is formaldehyde dehydrogenase); Potency, µM (top dose mostly 57.1 µM), without a hit: at the highest dose activity change, negative = inhibition, actives largely listed as inhibitors; 1.6% of 230,000 active; AID 2147;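 further: potency means the concentration at half of the fitted maximal effect; 0% = wells with enzyme and -100% = buffer wells without enzyme; nearly all actives have a fitted effect of over 50% in size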
HttQ103 aggreg: mutant huntingtin aggregation inhibition; PC12 HttQ103-GFP aggregates, Acumen cytometry, 40 h; Potency, µM (highest dose often 46.1 µM), for the others: at the highest dose activity change, negative = inhibition, usual class: inhibitors; 1.1% of 220,000 active; active means well fitted curve in the direction sought with a large enough effect; inconclusive means small, poorly fitted or top-dose-only effect, or another doubt; inactive means no such curve, though single readings can be large; an effect the other way counts as inactive or inconclusive; further: potency means the concentration at half of the fitted maximal effect; on the % scale 0 is the no-effect control and ±100 the full control effect; nearly all actives have a fitted effect of over 60% in size
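Multiplexed with ATP-based cell death, this channel scores GFP aggregates in PC12 cells expressing inducible HTTex1-Q103-GFP. Induction used 100 nM tebufenozide; compounds were tested in concentration series.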
CBFb-RUNX1 inh: CBF-beta/RUNX1 interaction disruption | AID 1477 | 230,000 tested, under 10 active | AlphaScreen CBFb-His/RUNX1-biotin binding, biochemical | Q01196+Q13951 | Potency, µM (series often up to 59.8 µM), without a hit: top-dose activity, negative = inhibition, most hits filed as inhibitors; active means well fitted curve in the direction sought with a large enough effect; inconclusive means small, poorly fitted or top-dose-only effect, or another doubt; inactive means no such curve, though single readings can be large; an effect the other way counts as inactive or inconclusive; further: % of control where 0% means no effect
Target sequence (Q01196 whole entry, looked up): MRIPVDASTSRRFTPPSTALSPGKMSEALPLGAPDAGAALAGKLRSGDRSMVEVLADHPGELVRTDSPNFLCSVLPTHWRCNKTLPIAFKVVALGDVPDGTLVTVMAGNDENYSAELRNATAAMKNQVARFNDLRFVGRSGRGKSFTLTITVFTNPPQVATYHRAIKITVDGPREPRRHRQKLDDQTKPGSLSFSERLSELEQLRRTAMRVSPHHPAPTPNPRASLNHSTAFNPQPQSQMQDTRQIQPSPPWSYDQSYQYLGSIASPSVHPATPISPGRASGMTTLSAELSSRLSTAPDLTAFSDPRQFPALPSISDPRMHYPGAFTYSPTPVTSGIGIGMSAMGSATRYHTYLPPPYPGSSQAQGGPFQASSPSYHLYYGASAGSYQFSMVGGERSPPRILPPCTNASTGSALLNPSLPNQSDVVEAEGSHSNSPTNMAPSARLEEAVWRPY
Target sequence (Q13951 whole entry, looked up): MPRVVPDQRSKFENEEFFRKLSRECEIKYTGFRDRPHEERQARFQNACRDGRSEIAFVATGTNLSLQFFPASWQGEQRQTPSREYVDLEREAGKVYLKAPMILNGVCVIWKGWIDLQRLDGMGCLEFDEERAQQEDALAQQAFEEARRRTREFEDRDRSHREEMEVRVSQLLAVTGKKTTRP
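CBF-beta (His) and RUNX1 (biotin), 30 nM each; 20 min preassociation; + compound, 15 min; + beads 50 ng each (Ni, streptavidin), 90 min; RT; AlphaScreen read.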
HTT ATP protect: Huntington cell model cytoprotection by ATP luminescence. PC12 HTT-Q103 induced, cytoprotection, ATP luminescence, 40 h. Potency, µM (highest dose often 56.4 µM), for the others: cytoprotection (ATP increase), usual class: activators. 0.14% of 230,000 active; active means well fitted curve in the direction sought with a large enough effect; inconclusive means small, poorly fitted or top-dose-only effect, or another doubt; inactive means no such curve, though single readings can be large; an effect the other way counts as inactive or inconclusive; further: potency means the concentration at half of the fitted maximal effect; % of control where 0% means no effect; nearly all actives have a fitted effect of over 45% in size
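Rat PC12, Q103 Htt exon1-GFP fusion, ecdysone promoter; tebufenozide inducer 100 nM final; compound titration; qHTS, 1500 cells/well; ATPlite luminescent read.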
Active calls of the source: *; u = inconclusive; x = no result given; [ ] = remark or other dose. Only some compounds are listed: those with a hit (about 9.8% of all), similar ones and a draw of the others. Unless noted, the call rests on the fitted dose curve; in most records, active means well fitted inhibition curve with a large enough effect (not every such curve was filed as active); inconclusive means small, poorly fitted or top-dose-only effect, or another doubt; inactive means no such curve, though single readings can be large or run the other way.

SMILES	ALDH1A1 block	HPGD block	KDM4E inh	HttQ103 aggreg	CBFb-RUNX1 inh	HTT ATP protect
Oc1ccc(Br)cc1-c1nc2cnccn2c1NC1CCCC1	u	-1.6%	u	20µM*	4.0%	15.1%
S=C1N(c2ccccc2)CN(C2CCCCC2)CN1c1ccccc1	4.5%	x	16.6%	-4.7%[9.22 µM]	-4.3%	-0.5%[10 µM]
O=C(/C=N\O)NCCCNCc1ccccc1	22.4µM*	-8.5%	27.2%	-5.5%	-1.9%	-4.1%
COc1cc(Br)c(CCNC(=O)c2ccco2)cc1OC	6.2%	x	-0.3%	7.4%	4.1%	-8.7%
CC1CCCC(NC(=O)COC(=O)COc2ccc(Cl)cc2)C1C (stereo unspecified)	1µM*	-10.8%	5.7%	31.2%[9.22 µM]	-2.8%	2.7%
Cc1cc(C)cc(N2C(=O)CN(Cc3sccc3C)C2=S)c1	0.4%	28.2µM*	-0.1%	16.5%	13.2%	14.8%[10 µM]
CCn1c2ccccc2c2nnc(SCC(=O)N(C)C3CCS(=O)(=O)C3)nc21 (stereo unspecified)	u	-19.2%	5.1%	8.3%	5.1%	x
CC(=O)c1ccc(NS(=O)(=O)c2ccc(C)cc2)cc1	-11.0%	u	-13.8%	4.6%	-4.4%	6.6%
CCOc1cc(/C=C2/C(=O)ON=C2C)ccc1OCc1ccccc1	-5.6%	x	u	16.3%[9.22 µM]	-4.8%	14.4%[10 µM]
COc1cc(C=O)ccc1OCCCOc1ccc([N+](=O)[O-])cc1	u	-20.8%	1.8%	-28.9%	-2.7%	x
CNC(=O)c1nc(C)n(-c2cc(Cl)ccc2Cl)n1	-3.6%	-21.5%	-25.7%	1.7%	5.4%	-7.1%
CCc1cc2c(=O)n(Cc3ccco3)c(SCC(=O)NC3CCS(=O)(=O)C3)nc2s1 (stereo unspecified)	10µM*	x	-5.5%	-1.8%	-10.4%	-17.2%[10 µM]
c1cncc(-c2nnc(SCc3cccc4ccccc34)o2)c1	-3.0%	25.1µM*	8.0%	9.9%	8.4%	2.1%
Cc1cc(/C=C(\C#N)C(=O)Nc2ccccc2)c(C)n1-c1ccc2c(c1)OCO2	u	-24.7%	25.1µM*	-1.2%	2.6%	-1.8%[10 µM]
CC1(c2ccccc2)NC(=O)N(CC(=O)NC(=O)NC2CCCC2)C1=O (stereo unspecified)	12.6µM*	-10.4%	-6.3%	18.7%	2.3%	1.6%[10 µM]
CCOC(=O)C1=C(C)NC(=S)N(C(C)=O)C1c1ccc(Cl)cc1 (stereo unspecified)	8.91µM*	-8.7%	-6.3%	-26.6%	-2.2%	-35.9%[10 µM]
C=CCCCCCCCC(=O)OC	17.8µM*	x	3.4%	10.1%[9.22 µM]	13.1%	-4.2%[10 µM]
CNC(=O)COC(=O)c1ccccc1C(=O)c1ccc(Cl)c([N+](=O)[O-])c1	-0.5%	x	2.2%	28.2µM*	-17.7%	-35.3%[10 µM]
O=C(O)C1C2C=CC(C2)C1C(=O)Nc1ccc(C(=O)N2CCCCC2)c(Cl)c1 (stereo unspecified)	-6.0%	0.447µM*	11.2%	-16.6%	5.4%	-8.3%[0.074 µM]
O=C(Cc1sc(Nc2ccccc2)nc1-c1ccccc1)NCc1ccccn1	u	x	-14.2%	-14.0%	-23.8%	-0.5%[10 µM]
CC(=O)C1=C(C)NC(SCC(=O)c2cc(Cl)ccc2Cl)=C(C#N)C1c1ccco1 (stereo unspecified)	25.1µM*	28.2µM*	u	u	7.5%	-3.5%
COCCOC(=O)C1=C(C)NC(=O)NC1/C=C/c1ccccc1 (stereo unspecified)	-3.3%	-8.0%	-9.7%	16.3%	-3.3%	9.8%[10 µM]
COc1cccc(/C=C/C(=O)OCC(=O)Nc2ccc(S(=O)(=O)N3CCCC3)cc2)c1	7.08µM*	u	3.4%	-4.5%	3.4%	5.1%[10 µM]
Cc1ccc(OCC(=O)N2CCCCC2)c(Br)c1	-0.8%	15.8µM*	4.3%	-11.1%	4.5%	-1.3%
CN1CCN(NC(=O)C2CC2)CC1	0.6%	-15.5%	9.6%	4.1%	-1.4%	7.1%[10 µM]
SMILES	ALDH1A1 block	HPGD block	KDM4E inh	HttQ103 aggreg	CBFb-RUNX1 inh	HTT ATP protect
COc1ccc2c(c1)-c1nc(/N=C/c3ccc(O)c(OC)c3)sc1CC2	25.1µM*	-26.1%	u	-9.8%	-2.9%	10.2%[10 µM]
COc1ccccc1NC(=S)Nc1cccc2cnccc12	25.1µM*	-16.8%	u	-11.5%	-5.5%	32.0%[10 µM]
O=S(=O)(c1ccc2c(c1)OCCO2)N1CCC(c2nc3ccccc3[nH]2)CC1	5.5%	0.4%	2.7%	-8.8%	-3.4%	-22.6%[10 µM]
CN1CCN(CC(=O)Nc2ccc(Oc3ccccc3)cc2)CC1	-8.1%	-15.7%	9.3%	-15.2%	-2.2%	-16.3%
COc1ccc(NC(=O)Nc2ccccc2F)c([N+](=O)[O-])c1	-13.3%	x	1.7%	23.5%	3.5%	5.5%[10 µM]
COC(=O)CSc1n[nH]c(-c2cccnc2)n1	12.2%	-11.1%	8.8%	-16.8%	1.9%	-3.4%
CC[C@@]1(O)CC2CN(CCc3c([nH]c4ccccc34)[C@](C(=O)OC)(c3cc4c(cc3OC)N(C)C3[C@@](O)(C(=O)OC)C(OC(C)=O)[C@]5(CC)C=CCN6CC[C@@]43C65)C2)C1 (stereo partly specified)	-0.1%	-4.5%	u	-39.2%	-13.9%	-302.5%
C=CCSc1nnc(CNC(=O)c2ccccc2C)n1C(C)C	-5.6%	x	0.1%	20.8%	4.2%	-4.6%
Cc1cc(O)ccc1NC(=O)CCN1C(=O)c2ccc([N+](=O)[O-])cc2C1=O	11.2µM*	-14.3%	-0.9%	8.0%	10.8%	x
O=C(Nc1cccc(S(=O)(=O)N2CCCCC2)c1)c1ccc2ccccc2n1	-3.1%	-4.1%	-4.7%	-24.5%	18.2%	5.9%[10 µM]
CCc1cc2ccc(C)cc2nc1SCC(=O)Nc1cc(C)on1	25.1µM*	x	0.0%	9.1%[9.22 µM]	3.0%	12.1%[10 µM]
O=C(Nn1cnnc1)c1ccc(F)c(S(=O)(=O)N2CCCCC2)c1	5.1%	-6.4%	2.9%	20.1%	4.8%	21.7%[10 µM]
Nc1ccc(N2CCCCC2)c(S(=O)(=O)Nc2ccccc2Cl)c1	x	x	-9.7%	2.0%[9.22 µM]	-14.4%	7.6%[10 µM]
CC(=O)c1ccc(NC(=O)c2ccc(S(=O)(=O)N3CCCC3)cc2)cc1	u	-14.2%	-0.6%	-1.8%	1.8%	-23.8%[10 µM]
CCOC(=O)c1ccc(Cl)c(NC(=O)c2cccnc2)c1	11.2µM*	x	u	-19.7%[9.22 µM]	3.7%	-0.5%[10 µM]
CCOC(=O)c1c(C)oc2c1c(C=NCCC(=O)O)c(O)c1ccccc12	u	x	-19.1%	18.0%	-5.2%	-0.8%[10 µM]
CSc1nc(NC(C)(C)C)nc(Oc2ccc(=O)n(C)n2)n1	4.0%	-10.0%	-1.4%	u	1.5%	-5.0%
C=CC[C@@](C(C)=O)(C(=O)OC)C(NC(=O)OC)c1ccccc1 (stereo partly specified)	-0.7%	-8.5%	1.3%	x	8.2%	-14.3%
Cc1nn(Cc2cccc(C(=O)Nc3ccn(Cc4ccccc4F)n3)c2)c(C)c1[N+](=O)[O-]	0.5%	-1.7%	0.1%	10.5%	2.2%	4.1%
OC(COCc1ccc(Cl)cc1)CN1CCN(CC(O)COCc2ccc(Cl)cc2)CC1 (stereo unspecified)	-0.4%	-9.7%	-2.5%	3.98µM*	14.2%	-19.7%[10 µM]

High-throughput results deposited in PubChem BioAssay by National Center for Advancing Translational Sciences (NCATS).
